# Results as given in the supplement of paper PMC8728848.
# The full list was thinned out, with the strongest signals kept by preference.
# B1: NK11 (Sus scrofa) (peptide)
# chain: KISKRILTGKK
# Tests used:
# Assay in all cases: glycan array binding signal (z-score within array); higher = stronger binding
# Conditions in all cases: glycan notation: IUPAC condensed, linker removed
# Gal6S(b1-3)GlcNAc6S = biological target: Gal6S(b1-3)GlcNAc6S
# Method in brief: (§1)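 The binding signal is a Z-score computed within each array. Data were drawn from 3228 arrays in the Consortium for Functional Glycomics database, restricted to those with a known protein sequence. Scores were averaged over arrays of the same protein sequence at different concentrations or buffers, and over linkers, and negative values can be taken as non-binding.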
# Gal6S(b1-4)GlcNAc6S = biological target: Gal6S(b1-4)GlcNAc6S
# Method in brief: as §1
# [1] = biological target: GalNAc(a1-3)Fuc(a1-2)Gal(b1-4)GlcNAc(b1-3)[GalNAc(a1-3)Fuc(a1-2)Gal(b1-4)GlcNAc(b1-6)]GalNAc
# Method in brief: as §1
# [2] = biological target: GalNAc(b1-3)Gal(a1-4)Gal(b1-4)GlcNAc
# Method in brief: as §1
# GalNAc(b1-4)Gal(b1-4)Glc = biological target: GalNAc(b1-4)Gal(b1-4)Glc
# Method in brief: as §1
# [3] = biological target: GalNAc(b1-4)GlcNAc(b1-3)GalNAc(b1-4)GlcNAc
# Method in brief: as §1
# GalNAc(b1-4)GlcNAc6S = biological target: GalNAc(b1-4)GlcNAc6S
# Method in brief: as §1
# GalNAc6S(b1-4)GlcNAc = biological target: GalNAc6S(b1-4)GlcNAc
# Method in brief: as §1
# [4] = biological target: GlcA3S(b1-3)Gal(b1-4)GlcNAc(b1-3)Gal(b1-4)Glc
# Method in brief: as §1
# [5] = biological target: GlcNAc(b1-2)[GlcNAc(b1-4)]Man(a1-3)[GlcNAc(b1-4)][GlcNAc(b1-2)Man(a1-6)]Man(b1-4)GlcNAc(b1-4)GlcNAc
# Method in brief: as §1
# [6] = biological target: GlcNAc(b1-3)Gal(b1-4)GlcNAc(b1-3)Gal(b1-4)GlcNAc(b1-2)[GlcNAc(b1-3)Gal(b1-4)GlcNAc(b1-3)Gal(b1-4)GlcNAc(b1-6)]Man(a1-6)[GlcNAc(b1-3)Gal(b1-4)GlcNAc(b1-3)Gal(b1-4)GlcNAc(b1-2)Man(a1-3)]Man(b1-4)GlcNAc(b1-4)[Fuc(a1-6)]GlcNAc
# Method in brief: as §1
# [7] = biological target: GlcNAc(b1-3)Gal(b1-4)GlcNAc(b1-3)Gal(b1-4)GlcNAc(b1-3)Gal(b1-4)GlcNAc(b1-2)[GlcNAc(b1-3)Gal(b1-4)GlcNAc(b1-3)Gal(b1-4)GlcNAc(b1-3)Gal(b1-4)GlcNAc(b1-6)]Man(a1-6)[GlcNAc(b1-3)Gal(b1-4)GlcNAc(b1-3)Gal(b1-4)GlcNAc(b1-3)Gal(b1-4)GlcNAc(b1-2)Man(a1-3)]Man(b1-4)GlcNAc(b1-4)[Fuc(a1-6)]GlcNAc
# Method in brief: as §1
# [8] = biological target: GlcNAc(b1-3)Gal(b1-4)GlcNAc(b1-3)Gal(b1-4)GlcNAc(b1-3)Gal(b1-4)GlcNAc(b1-3)Gal(b1-4)GlcNAc(b1-2)Man(a1-3)[GlcNAc(b1-3)Gal(b1-4)GlcNAc(b1-3)Gal(b1-4)GlcNAc(b1-3)Gal(b1-4)GlcNAc(b1-3)Gal(b1-4)GlcNAc(b1-2)Man(a1-6)]Man(b1-4)GlcNAc(b1-4)[Fuc(a1-6)]GlcNAc
# Method in brief: as §1
# [9] = biological target: GlcNAc(b1-4)GlcNAc(b1-4)GlcNAc
# Method in brief: as §1
# Man(a1-6)Man = biological target: Man(a1-6)Man
# Method in brief: as §1
# [10] = biological target: Neu5Ac(a2-3)Gal(b1-3)GalNAc
# Method in brief: as §1
# [11] = biological target: Neu5Ac(a2-3)Gal(b1-3)GlcNAc(b1-3)Gal(b1-3)GlcNAc
# Method in brief: as §1
# [12] = biological target: Neu5Ac(a2-3)Gal(b1-3)[Fuc(a1-4)]GlcNAc
# Method in brief: as §1
# [13] = biological target: Neu5Ac(a2-3)Gal(b1-4)GlcNAc(b1-2)[Neu5Ac(a2-3)Gal(b1-4)GlcNAc(b1-6)]Man(a1-6)[Neu5Ac(a2-3)Gal(b1-4)GlcNAc(b1-2)Man(a1-3)][GlcNAc(b1-4)]Man(b1-4)GlcNAc(b1-4)GlcNAc
# Method in brief: as §1
# [14] = biological target: Neu5Ac(a2-3)Gal(b1-4)[Fuc(a1-3)]GlcNAc(b1-3)Gal
# Method in brief: as §1
# [15] = biological target: Neu5Ac(a2-3)Gal(b1-4)[Fuc(a1-3)]GlcNAc6S
# Method in brief: as §1
# [16] = biological target: Neu5Ac(a2-3)Gal6S(b1-4)[Fuc(a1-3)]GlcNAc
# Method in brief: as §1
# [17] = biological target: Neu5Ac(a2-6)Gal(b1-4)GlcNAc(b1-2)Man(a1-3)[GlcNAc(b1-2)Man(b1-4)GlcNAc(b1-2)Man(a1-6)]Man(b1-4)GlcNAc(b1-4)GlcNAc
# Method in brief: as §1
# [18] = biological target: Neu5Ac(a2-6)Gal(b1-4)GlcNAc(b1-2)Man(a1-3)[Man(a1-6)]Man(b1-4)GlcNAc(b1-4)GlcNAc
# Method in brief: as §1
# [19] = biological target: Neu5Ac(a2-6)Gal(b1-4)GlcNAc(b1-3)Gal(b1-4)[Fuc(a1-3)]GlcNAc(b1-3)Gal(b1-4)[Fuc(a1-3)]GlcNAc
# Method in brief: as §1
# [20] = biological target: Neu5Ac(a2-6)Gal(b1-4)GlcNAc6S
# Method in brief: as §1
# [21] = biological target: Neu5Ac(a2-8)Neu5Ac(a2-3)Gal(b1-4)GlcNAc
# Method in brief: as §1
binder,measurement,setting,value
B1,glycan array binding signal (z-score),Gal6S(b1-3)GlcNAc6S,3.65
same,glycan array binding signal (z-score),Gal6S(b1-4)GlcNAc6S,2.58
same,glycan array binding signal (z-score),[1],-0.542
same,glycan array binding signal (z-score),[2],0.262
same,glycan array binding signal (z-score),GalNAc(b1-4)Gal(b1-4)Glc,-0.229
same,glycan array binding signal (z-score),[3],-0.419
same,glycan array binding signal (z-score),GalNAc(b1-4)GlcNAc6S,2.55
same,glycan array binding signal (z-score),GalNAc6S(b1-4)GlcNAc,0.009
same,glycan array binding signal (z-score),[4],-1.34
same,glycan array binding signal (z-score),[5],-0.207
same,glycan array binding signal (z-score),[6],2.97
same,glycan array binding signal (z-score),[7],2.73
same,glycan array binding signal (z-score),[8],0.231
same,glycan array binding signal (z-score),[9],-0.597
same,glycan array binding signal (z-score),Man(a1-6)Man,-0.205
same,glycan array binding signal (z-score),[10],0.104
same,glycan array binding signal (z-score),[11],-0.342
same,glycan array binding signal (z-score),[12],-0.073
same,glycan array binding signal (z-score),[13],0.405
same,glycan array binding signal (z-score),[14],0.515
same,glycan array binding signal (z-score),[15],3.52
same,glycan array binding signal (z-score),[16],-0.648
same,glycan array binding signal (z-score),[17],2.33
same,glycan array binding signal (z-score),[18],1.52
same,glycan array binding signal (z-score),[19],-0.044
same,glycan array binding signal (z-score),[20],0.729
same,glycan array binding signal (z-score),[21],-1.78
